Laboratory results published in PubChem BioAssay AID1159580 (chemical genetic matrix, 2015).
Values joined by “and” are separate entries in the source; they are usually repeats but may differ in a detail not shown here. Equal entries are not always repeated. In all, about 5,500 compounds went through this assay and about 2,000 (36%) were called active. Another 18% or so got no clear call; they are omitted. No stated cut-off is given here; in the data, active means normalized growth mostly below about 0.91 (no sharp cut-off); inconclusive means no clear call, values can overlap the other calls; inactive means mostly above about 0.92. The list shows a part of the results.

Experiment: chemical genetic growth profiling, strain panel (AID 1159580);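 further: tested at 20 µM; growth read once vehicle control cultures reached saturation at 30 °C; 1 = growth at the plate median or of vehicle wells; lower values mean less growth of the strain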
Details: S. cerevisiae deletion strains, growth OD

Measured: normalized growth

CC1(C)S[C@@H]2[C@H](NC(=O)COc3ccccc3)C(=O)N2[C@H]1C(=O)O
inactive: locus YAL013W, strain DEP1, hits give low values 1 | locus YAL021C, strain ccr4, hits give low values 1.01 | locus YAL026C, strain drs2, hits give low values 1 | locus YAL030W, strain snc1, hits give low values 0.989 | locus YBL061C, strain skt5, hits give low values 0.985 | locus YBR009C, strain hhf1, hits give low values 1.01 | locus YBR021W, strain FUR4, hits give low values 1.02 | locus YBR023C, strain chs3, hits give low values 0.996 | locus YBR171W, strain sec66, hits give low values 0.969 | locus YBR229C, strain ROT2, hits give low values 1 | locus YBR231C, strain swc5, hits give low values 0.975 | locus YBR279W, strain paf1, hits give low values 0.999 | locus YCL011C, strain gbp2, hits give low values 1 | locus YCL016C, strain dcc1, hits give low values 1.02 | locus YCL029C, strain bik1, hits give low values 1.04 | locus YCL069W, strain vba3, hits give low values 0.993 | locus YCR088W, strain abp1, hits give low values 0.997 | locus YDL005C, strain med2, hits give low values 0.994 | locus YDL035C, strain GPR1, hits give low values 1.01 | locus YDL040C, strain nat1, hits give low values 0.993 | locus YDL074C, strain BRE1, hits give low values 1.01 | locus YDL101C, strain DUN1, hits give low values 1.01 | locus YDL134C, strain PPH21, hits give low values 1.01 | locus YDL185W, strain tfp1, hits give low values 1.01 | locus YDL192W, strain arf1, hits give low values 1.03 | locus YDR001C, strain nth1, hits give low values 0.99 | locus YDR069C, strain doa4, hits give low values 0.98 | locus YDR101C, strain arx1, hits give low values 1.02 | locus YDR137W, strain rgp1, hits give low values 0.975 | locus YDR150W, strain NUM1, hits give low values 0.999 | locus YDR159W, strain sac3, hits give low values 1 | locus YDR162C, strain NBP2, hits give low values 1.01 | locus YDR195W, strain ref2 0.955 | locus YDR297W, strain sur2, hits give low values 0.991 | locus YDR318W, strain mcm21, hits give low values 1.02 | locus YDR334W, strain swr1, hits give low values 0.993 | locus YDR335W, strain msn5, hits give low values 0.986 | locus YDR388W, hits give low values 1.02 | locus YDR392W, strain spt3, hits give low values 1.03 | locus YDR502C, strain sam2, hits give low values 1.03 | locus YEL003W, strain gim4, hits give low values 0.997 | locus YEL037C, strain rad23, hits give low values 0.992 | locus YEL061C, strain CIN8 (second series), hits give low values 0.986 | locus YEL061C, strain CIN8, hits give low values 1 | locus YER015W, strain faa2, hits give low values 0.999 | locus YER016W, strain bim1, hits give low values 1 | locus YER110C, hits give low values 1.02 | locus YER111C, strain swi4, hits give low values 0.99 | locus YER155C, strain BEM2 (second series), hits give low values 0.977 | locus YER155C, strain BEM2, hits give low values 0.999 | locus YER167W, strain BCK2, hits give low values 1 | locus YFR010W, strain ubp6, hits give low values 0.98 | locus YGL078C, strain dbp3, hits give low values 1.02 | locus YGL086W, strain mad1, hits give low values 1.01 | locus YGL167C, strain pmr1, hits give low values 0.996 | locus YGL173C, strain kem1, hits give low values 0.991 | locus YGL227W, strain vid30, hits give low values 0.984 | locus YGL240W, strain doc1, hits give low values 0.976 | locus YGL248W, strain PDE1, hits give low values 1.01 | locus YGL253W, strain hxk2, hits give low values 0.998 | locus YGR078C, strain PAC10, hits give low values 1.01 | locus YGR135W, strain pre9, hits give low values 1.02 | locus YGR229C, strain SMI1, hits give low values 1.01 | locus YGR252W, strain gcn5, hits give low values 1.02 | locus YHR013C, strain ard1, hits give low values 1 | locus YHR027C, strain rpn1, hits give low values 1.01 | locus YHR030C, strain SLT2, hits give low values 1.01 and 0.967 | locus YHR079C, strain IRE1 (second series), hits give low values 1.02 | locus YHR079C, strain IRE1, hits give low values 0.98 | locus YHR094C, strain hxt1, hits give low values 1.02 | locus YHR129C, strain ARP1, hits give low values 1 | locus YHR142W, strain chs7, hits give low values 1.01 | locus YHR200W, strain rpn10, hits give low values 1.02 | locus YIL066C, strain RNR3, hits give low values 1.01 | locus YIL073C, strain SPO22, hits give low values 1.07 | locus YIL125W, strain kgd1, hits give low values 1.02 | locus YIR030C, strain dcg1, hits give low values 1.03 | locus YJL092W, strain hpr5, hits give low values 0.976 | locus YJL095W, strain BCK1 (second series), hits give low values 0.99 | locus YJL095W, strain BCK1, hits give low values 1.01 and 0.99 | locus YJL115W, strain asf1, hits give low values 0.988 | locus YJL129C, strain trk1, hits give low values 0.955 | locus YJL134W, strain LCB3, hits give low values 1 | locus YJL154C, strain vps35, hits give low values 0.988 | locus YJL164C, strain tpk1, hits give low values 1.02 | locus YJL166W, strain qcr8, hits give low values 0.953 | locus YJL168C, strain set2, hits give low values 1.02 | locus YJL187C, strain SWE1 (second series), hits give low values 1.01 | locus YJL187C, strain SWE1, hits give low values 0.997 | locus YJR043C, strain POL32, hits give low values 1.01 | locus YJR066W, strain TOR1, hits give low values 0.92
